# Source: PubChem (National Center for Advancing Translational Sciences (NCATS))
# LT uptake inh: inhibitors of anthrax lethal toxin internalization | Cells, anthrax lethal toxin internalization, FRET ratio (460/530) | Potency, µM (highest dose often 40 µM), for inactives: at the top dose activity change, negative = inhibition, actives largely listed as inhibitors | 70,000 compounds, 0.67% hits; note: % is set by controls: 0 for no effect and ±100 for the full control effect; nearly all actives have a fitted effect of over 50% in size
# AmpC nodet inh: inhibitors of E. coli AmpC beta-lactamase without detergent; P00811; AmpC nitrocefin hydrolysis, absorbance 480 nm, no detergent; Potency, µM (doses to about 28.7 µM), without a hit: at the top dose activity change, negative = inhibition; 71,000 compounds, 1.8% hits; AID 585; note: % of control where 0% means no effect
# Target sequence (P00811 whole entry, looked up): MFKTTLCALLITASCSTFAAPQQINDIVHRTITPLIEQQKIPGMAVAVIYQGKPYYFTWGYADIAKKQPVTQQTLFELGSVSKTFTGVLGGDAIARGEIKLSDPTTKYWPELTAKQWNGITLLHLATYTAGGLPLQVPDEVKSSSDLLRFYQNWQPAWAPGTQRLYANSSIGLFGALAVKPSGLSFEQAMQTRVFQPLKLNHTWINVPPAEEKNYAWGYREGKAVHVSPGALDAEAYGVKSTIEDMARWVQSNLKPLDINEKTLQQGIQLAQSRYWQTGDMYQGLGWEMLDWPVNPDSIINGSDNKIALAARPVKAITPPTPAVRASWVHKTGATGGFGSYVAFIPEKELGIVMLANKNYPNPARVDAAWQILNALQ
#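 AmpC in 20 mM phosphate buffer pH 7.0 was preincubated 15 min at room temperature with compounds. Nitrocefin (800 uM stock) was then added and hydrolysis followed at 480 nm every 20 s for 4 min.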
# SmPrx2 inh: inhibitors of Schistosoma mansoni peroxiredoxin 2 | AID 448 | Potency, µM | 65,000 compounds, 0.07% hits | S. mansoni Prx2 activity coupled to TGR/GSH (TGR is thioredoxin glutathione reductase), NADPH fluorescence loss, qHTS
#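 Activity is read as the drop in NADPH fluorescence (365/450 nm), recorded every 30 sec for 8 min after H2O2 addition. Prx2 is coupled to TGR-driven NADPH oxidation through glutathione, in phosphate buffer pH 7.4.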
# AmpC det inh: blocks E. coli AmpC beta-lactamase in presence of detergent | P00811 | purified AmpC, nitrocefin hydrolysis with detergent | Potency, µM (series often up to 28.7 µM), inactives show at the highest dose activity change, negative = inhibition | 71,000 compounds, 0.09% hits | AID 584; active = well fitted curve in the direction sought with a large enough effect; inconclusive = small, poorly fitted or top-dose-only effect; note: % is set by controls: 0 for no effect and ±100 for the full control effect
#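 E. coli AmpC (5.3 nM) in 20 mM phosphate pH 7.0 with 0.01% Triton X-100, preincubated 15 min RT with compound; nitrocefin (2 uL of 800 uM stock) hydrolysis followed by 480 nm absorbance every 20 s over 4 min.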
# * hit, by the source's call; ? = inconclusive; / = no result shown; [ ] = remark or other dose. An excerpt weighted towards active compounds, which were near 2.6% of everything screened. Unless noted, calls come from the whole dose curve. Potency is the fitted concentration of half-maximal effect.
SMILES,LT uptake inh,AmpC nodet inh,SmPrx2 inh,AmpC det inh
COc1ccccc1OC[C@H](O)CN1CCN(CC(=O)Nc2c(C)cccc2C)CC1,-7%,42%,>57,-2%
Cc1ccc(N2C(=O)c3ccccc3C2Nc2ccccc2F)nc1 (configuration not stated),?,4µM*[single pt active],>57,10%
CCOc1ccc(C(=O)Nc2cc(C)on2)cc1,-4%,0%,/,7%
Cc1ccc(C[C@H](Cc2nc3ccccc3[nH]2)c2nc3ccccc3[nH]2)cc1,?,-10%,>57,1%
CCN(CC)CCNC(=O)c1cn(C)c2ccc(S(=O)(=O)N(C)C3CCCCC3)cc2c1=O,4µM*,4µM*[single pt active],>57,12%
O[C@@H](c1cc(-c2ccccc2)nc2c1ccc1ccccc12)[C@@H]1CCCCN1,-10%[8 µM],12%[5.75 µM],>57,14%[5.75 µM]
OC(CNCc1ccco1)Cn1c2ccccc2c2ccccc21 (configuration not stated),-6%,40%,>57,-6%
CC(=O)O/C(=C1/C[C@H]2[C@@H]3CC=C4C[C@@H](OC(C)=O)CC[C@]4(C)[C@@H]3CC[C@]2(C)C1=O)C(F)(F)F,?,-5%[5.75 µM],>57,-4%[5.75 µM]
Clc1ccc(Nc2ncnc3c2cnn3-c2ccccc2)cc1,10µM*,-4%,>57,6%
Cc1ccc(-c2nc(NC(=O)CSc3nnc(C)s3)ns2)cc1,-12%,4µM*[single pt active],>57,11%
C[C@H]1C(=O)O[C@H]2CCN3CC=C(COC(=O)[C@](C)(O)[C@@]1(C)O)[C@H]23,3%,-5%,>57,-2%
Clc1cc(Cl)c(-c2cc(Cl)c(Cl)cc2Cl)cc1Cl,3.2µM*,-5%,/,9%
O=C(NC1CCCCC1)NC1CCN(S(=O)(=O)c2ccc3c(c2)OCCO3)CC1,?,10µM*[single pt active],>57,13%
N[C@@H](Cc1c[nH]c2ccccc12)C(=O)NCC(=O)O,-3%,-9%,>57,-3%
COc1cccc(NC(=O)CSc2nc(N)cc(N)n2)c1,12%,-3%,>57,-7%
O=C(CCCn1c(=O)[nH]c2ccccc2c1=O)NC1CCCCCC1,-4%,13%,>57,3%
Cc1cc(=O)n2nc(N3CCC(C(=O)NC4CCCc5ccccc54)CC3)sc2n1 (configuration not stated),5%,65%,>57,15%
Clc1ccc(C(c2ccc(Cl)cc2)C(Cl)Cl)cc1,?,-13%,/,12%
O=C(CCc1nc2ccccc2[nH]1)NC1CCCCC1,-15%,4µM*[single pt active],>57,4%
CC1CCN(C(=O)CSc2nnc(Cn3c(=O)sc4ccccc43)n2C)CC1,2%,?,>57,16%
CCc1ccccc1S(=O)(=O)Cc1ccc(C(=O)NC(C)C)o1,-12%,13%,>57,5%
COc1cccc2cc(C(=O)n3ccc(C)n3)c(=O)oc12,-9%,10µM*,>57,10µM*
O=C1C[C@H]2OCCC=C3CN4CC[C@@]56c7ccccc7N1[C@@H]5[C@H]2[C@H]3C[C@@H]46,?,-9%,>57,3%
Cc1cc(C)n(-c2ccc(C(=O)OCC(=O)c3ccc(Br)s3)cc2)n1,-9%,13µM*[single pt active],>57,2%
CC(C)(C)OC(=O)N[C@@H](Cc1ccccc1)c1nnc(S(=O)(=O)Cc2ccccc2)o1,7.9µM*,3.2µM*,/,13µM*
SMILES,LT uptake inh,AmpC nodet inh,SmPrx2 inh,AmpC det inh
COc1cccc(-c2ccc3ncnc(N(C)C)c3c2)c1,?,6.3µM*,>57,10µM*
Cc1ccc(N2C(=O)c3ccccc3C2O)nc1 (configuration not stated),14%,4µM*[single pt active],>57,12%
CCC/C=C(\CCC)C(NS(=O)(=O)CC12CCC(CC1=O)C2(C)C)c1ccc(C(=O)OC)cc1 (configuration not stated),-11%,16%,>57,-1%
O=C=Nc1ccc(Cl)c(Cl)c1,16µM*,?,/,13%
Nc1ccc(O)c(-c2nc3ccccc3s2)c1,?,0.4µM*,>57,7%
CC(C)C[C@H]1C(=O)N2CCC[C@@H]2[C@]2(O)O[C@](NC(=O)[C@H]3C=C4c5cccc6[nH]cc(c56)C[C@H]4N(C)C3)(C(C)C)C(=O)N12,?,106%,>57,0%
CC[C@H]1CN2CC[C@@H]1C[C@@H]2[C@H](O)c1ccnc2ccccc12,-14%,1%,>57,2%
COc1ccc2c(c1)[n+]([O-])c(/C(C)=N/NC(N)=S)c(C)[n+]2[O-],0%[8 µM],2%[5.75 µM],>57,-2%[5.75 µM]
COc1ccc(C2C(C(C)=O)=C(O)C(=O)N2CCO)c(OC)c1 (configuration not stated),-21%,-3%,>57,-3%
